Screening results: PubChem, National Center for Advancing Translational Sciences (NCATS)
KDM5B inh: inhibitors of human KDM5B histone demethylase; Q9UGL1; AID 1347165; hit rate 2.6% among 220,000; Potency, µM (doses to about 57.7 µM), most hits filed as inhibitors; KDM5B demethylase, FDH-coupled NADH fluorescence (FDH is formaldehyde dehydrogenase); active means well fitted inhibition curve with a large enough effect; further: nearly all actives have a fitted effect of over 70% in size
Target sequence (Q9UGL1 whole entry, looked up): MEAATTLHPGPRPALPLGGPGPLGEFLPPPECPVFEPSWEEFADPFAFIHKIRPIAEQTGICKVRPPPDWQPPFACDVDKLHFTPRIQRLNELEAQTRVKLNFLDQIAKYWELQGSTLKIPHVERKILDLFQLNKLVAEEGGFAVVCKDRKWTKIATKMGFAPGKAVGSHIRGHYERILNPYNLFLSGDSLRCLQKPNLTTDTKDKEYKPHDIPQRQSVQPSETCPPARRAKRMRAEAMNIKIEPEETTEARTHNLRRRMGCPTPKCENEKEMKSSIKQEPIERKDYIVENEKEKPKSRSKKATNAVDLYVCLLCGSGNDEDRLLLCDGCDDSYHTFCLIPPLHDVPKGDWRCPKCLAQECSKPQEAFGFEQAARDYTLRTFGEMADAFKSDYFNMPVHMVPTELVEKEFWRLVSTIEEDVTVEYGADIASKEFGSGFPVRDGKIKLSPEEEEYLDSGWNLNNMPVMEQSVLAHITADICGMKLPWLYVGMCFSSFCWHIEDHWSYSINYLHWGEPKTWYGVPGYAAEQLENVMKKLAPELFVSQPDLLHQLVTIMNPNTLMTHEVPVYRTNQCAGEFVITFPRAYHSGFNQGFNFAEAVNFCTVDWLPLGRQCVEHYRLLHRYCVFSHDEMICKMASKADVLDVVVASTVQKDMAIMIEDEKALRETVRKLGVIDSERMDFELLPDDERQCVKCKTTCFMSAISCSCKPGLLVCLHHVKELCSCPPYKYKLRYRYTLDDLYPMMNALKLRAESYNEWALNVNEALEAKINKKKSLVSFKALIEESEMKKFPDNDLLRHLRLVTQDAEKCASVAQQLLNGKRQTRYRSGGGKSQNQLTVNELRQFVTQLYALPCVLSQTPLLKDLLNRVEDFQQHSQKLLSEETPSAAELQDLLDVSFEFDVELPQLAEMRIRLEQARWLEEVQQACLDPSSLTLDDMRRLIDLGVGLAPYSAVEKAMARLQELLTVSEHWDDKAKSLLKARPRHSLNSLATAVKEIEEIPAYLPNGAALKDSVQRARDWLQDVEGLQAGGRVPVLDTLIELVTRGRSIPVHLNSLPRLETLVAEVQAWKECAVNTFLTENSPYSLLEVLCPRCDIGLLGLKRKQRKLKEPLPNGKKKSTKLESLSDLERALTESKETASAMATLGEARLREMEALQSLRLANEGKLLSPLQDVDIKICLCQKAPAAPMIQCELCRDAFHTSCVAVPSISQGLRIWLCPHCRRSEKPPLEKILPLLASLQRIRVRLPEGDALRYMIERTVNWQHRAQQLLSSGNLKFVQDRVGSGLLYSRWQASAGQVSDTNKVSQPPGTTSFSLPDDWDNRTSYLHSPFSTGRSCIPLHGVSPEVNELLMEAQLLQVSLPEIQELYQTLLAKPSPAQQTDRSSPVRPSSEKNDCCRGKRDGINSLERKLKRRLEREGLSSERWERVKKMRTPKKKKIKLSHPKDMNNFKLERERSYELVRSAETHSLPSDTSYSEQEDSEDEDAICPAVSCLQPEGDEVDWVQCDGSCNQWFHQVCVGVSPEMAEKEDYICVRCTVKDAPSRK
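Inhibition is measured as reduced NADH fluorescence generation from FDH coupling to formaldehyde release. Truncated KDM5BΔAP at 200 nM final acts on H3K4me3 peptide (12.5 µM in substrate mix) in pH 7.5 HEPES buffer with Tween-20, 30 min, room temperature.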
Hits are given with their value; . = inactive. This excerpt belongs to a sample that is enriched for hits.

SMILES	KDM5B inh
Clc1ccccc1Nc1cnc2ccc(N3CCOCC3)nn12	31.6µM
CCCOc1ccccc1NC(=O)Cc1c[nH]c2ccccc12	.
COc1ncccc1-c1cnc2[nH]cc(CC(N)=O)c2c1	31.6µM
O=C(Nc1oc2ccc(Cl)cc2c(=O)c1-c1ccccc1)c1cccs1	.
CCN(Cc1ccccc1)C(=O)c1cn(-c2cccc(Cl)c2)nn1	.
COc1nccnc1NC1CCN(C(=O)NC2CCCCC2)CC1	32µM
CCCCc1nc2ccccc2n1CC(O)c1ccc(F)cc1 (centres undefined)	.
COc1ncccc1-c1nccc2c(=O)cc(N3CCOCC3)oc12	39.8µM
O=C(c1ccncc1)N1CCCCC1c1nc(CCOc2ccc(F)cc2)no1 (centres undefined)	.
COc1cc(F)ccc1-c1cc2c(ccn2C)c(C(=O)NCCc2cnc[nH]2)n1	.
Cc1noc(C)c1-c1cc2c(cc(-c3ccccc3)n2C)c(-c2ccnn2C)n1	.
CCc1noc(-c2ccn3c(CNC(=O)C4CCCCC4)nnc3c2)n1	28.2µM
COc1cccc(NC(=O)O[C@@H]2CO[C@H]3[C@@H]2OC[C@@H]3Nc2nccc(-c3cccc(F)c3)n2)c1	.
O=C1NC2(CCN(Cc3ccc(F)cc3)CC2)COc2ccccc21	.
COc1ccc(C2(C(=O)NC3CCCN(c4ncccn4)C3)CC2)cc1 (centres undefined)	22µM
O=C(Cn1ccc2ccc(Cl)cc21)Nc1ccc2[nH]ccc2c1	.
Cc1cc(C)cc(Nc2ccc([N+](=O)[O-])cn2)c1	.
O=C1NCC2(CCN(Cc3ccsc3)CC2)Oc2ccccc21	.
COc1ccc(-c2ccccc2NC(=O)C2CCCN(Cc3cccnc3)C2)cc1 (centres undefined)	.
COCCn1cnc2ccc(-c3ccsc3)nc2c1=O	35.5µM
O=C(Nc1nnc(SCc2ccccc2)s1)c1cc(=O)c2ccccc2o1	.
CC(Oc1ccccc1)C(=O)OCc1nc2ccsc2c(=O)[nH]1 (centres undefined)	.
Cc1nc(NCCC(C)C)sc1C(=O)Nc1ccccc1	.
COc1cccc(-c2ccc3nnc(SCC(=O)N4CCCc5ccccc54)n3n2)c1	.
CC[C@H]1CN(S(=O)(=O)c2ccccc2)CC[C@H]1CC(=O)NC1CCCC1	.
SMILES	KDM5B inh
COC(=O)/C(=C\c1ccc([N+](=O)[O-])cc1)NC(C)=O	.
Cc1cccc(Nc2nc(N)c(C(=O)c3ccc(Cl)cc3)s2)c1C	.
Cc1ccc(Cl)cc1N1CCN(C(=O)c2cccn2-c2nnc(N3CCCCC3)s2)CC1	.
COCc1nc(CCNC(=O)C(C)c2ccccc2)no1 (centres undefined)	.
Cc1ccc(SC(C)C(=O)NC(C(C)C)C(C)C)cc1 (centres undefined)	.
COc1cccc(CN2CCCCCNC(=O)[C@@H]3CCC[C@@H]32)c1	20µM
COc1ccc(C(=O)N2CCOC(Cc3cccc(C(F)(F)F)c3)C2)o1 (centres undefined)	.
COc1ccc2c(c1)c(CN1CCCC(c3nc(C(C)C)no3)CCNC(=O)CC1)cn2C(C)C (centres undefined)	.
COC1CCN(c2cc(-c3ccccn3)nc3c(C)noc23)CC1	.
CC(C)CC(=O)NCCc1ccccn1	.
Cc1ccc(C(=O)NCc2nnc3cc(-c4nc(C)no4)ccn23)cc1	11.2µM
CC(=O)Nc1ccc(CC(=O)N2CCc3c(c(-c4nncn4CC4CC4)nn3C)C2)cc1	.
O=C(O)CCc1ccc(S(=O)(=O)NCCN2CCCC2)cc1	.
Cc1cc(C)cc(NC(=O)CSc2ccc(S(=O)(=O)N3CCOCC3)cn2)c1	.
O=C(CN1CCN(c2nccs2)CC1)NCc1ccccc1F	.
COc1cc(NC(=O)Cn2ccn3nc(-c4ccccc4)c(CO)c3c2=O)cc(OC)c1OC	.
COCc1cc(=O)n(CC(=O)Nc2cccc(SC)c2)c(N2CCOCC2)n1	.
O=C(NCCc1noc(-c2cccnc2)n1)NCc1ccccc1	.
COc1ccc(C(=O)Nc2ccc(-c3noc([C@@H]4CCCN4CC4CCCCC4)n3)cn2)cc1	31.6µM
NC(=O)c1cc[nH]c1C1CCCN(C(=O)CCCc2nc3ccccc3s2)C1 (centres undefined)	.
COc1cc(S(=O)(=O)Nc2ccc(S(C)(=O)=O)cc2)ccc1NC(C)=O	.
O=C(NCCN1CCCC1)c1c[nH]c2ccccc12	.
CCc1ccc(NC(=O)Cn2ccn3nc(-c4ccccc4)c(CO)c3c2=O)cc1	.
O=C(NCc1nnc2ccc(-c3ccccc3)nn12)c1ccc(Cl)cc1	28.2µM
CN(C)c1cccc(-c2nc(C3CC(=O)N(c4ccc(F)cc4)C3)no2)c1 (centres undefined)	35µM
SMILES	KDM5B inh
C[S+](=O)([O-])Nc1cccc(N2C[C@@H]3C(C(=O)NC4CCOCC4)=NO[C@@H]3C2)c1	.
O=C(c1ccccc1F)N1CCC(n2cc(-c3nc(-c4ccccc4)no3)nn2)C1 (centres undefined)	.
COc1ccc2[nH]c3c(c2c1)CCNC31CCN(C(=O)c2ccccn2)CC1	.
Cc1[nH]c2ccccc2c1C(=O)COC(=O)c1ccccn1	.
CC1CCCCC1NC(=S)Nc1cccc2cnccc12 (centres undefined)	.
Cc1cc(C)cc(NC2=N[C@H]3[C@@H](O)[C@H](O)C[C@H](C(=O)NCCN4CCCCC4)[C@H]3S2)c1	.
O=C(c1ccc(OC2CCN(C(=O)c3ccoc3)CC2)nc1)N1CCOCC1	.
CCC(=O)Nc1ccc(-c2csc(NC(C)COC)n2)cc1 (centres undefined)	.
O=C(Cc1cccs1)N1CC[C@H]2COC(=O)N2c2cc(F)ccc2C1	.
O=C(NCCc1cccnc1)C12CC3CC(CC(C3)C1)C2	.
CC(C)(C)NC(=O)CC1(C(=O)NCc2ccc(Cl)cc2)CCCC1	.
Cc1sc2ccn(C)c(=O)c2c1C(=O)NCc1ccccc1Cl	.
O=C(NCCc1ccc(Cl)cc1)c1nc(-c2ccc(Cl)cc2Cl)c2ccccn12	79µM
COc1ccc(CNC(=O)Cn2ccc3cccc(OC)c32)cc1	.
COc1ccc(C(=O)NCCn2ccn3nc(-c4ccc(C)c(C)c4)cc3c2=O)cc1	17.8µM
O=C(c1ccc(C(F)(F)F)cc1)N1CCC2(CC1)CC(c1cccc(C(F)(F)F)c1)=NO2	.
COc1ccc(C2Cn3nnc(-c4noc(-c5ccccn5)n4)c3CO2)cc1 (centres undefined)	.
O=C(c1ccncc1)N1CCCC(c2noc(COc3ccccc3)n2)C1 (centres undefined)	.
COc1cccc(-c2nc3cc(SC)ccc3cc2CN(C)Cc2ccno2)c1	28µM
Cc1ccc(C2Cn3cnc(C(=O)N4CCC(C(=O)NCc5cccc(F)c5)CC4)c3CO2)cc1 (centres undefined)	.
CCn1cc(CN2CCC3(CC2)CN(c2ccncn2)CC3CO)c(C)n1 (centres undefined)	.
COC(=O)c1ccc(OCC(=O)c2ccc3c(c2)OCO3)c(OC)c1	.
CCc1noc(-c2ccn3c(CNC(=O)CCc4ccccc4)nnc3c2)n1	25µM
Cc1ccc(CC(=O)NC2CCN(c3cc(C(F)(F)F)ncn3)CC2)cc1	.
Cc1cccc2nnc(N3CCCN(C(=O)c4ccccc4Cl)CC3)n12	22µM
SMILES	KDM5B inh
COc1ccc(CNC(=O)c2cc(-c3ccc(C)cc3)nc3n[nH]c(-c4ccc(Br)cc4)c23)cc1	.
CSCc1noc(CNC(=O)c2ccc(-c3ccccc3Cl)o2)n1	31.6µM
Cc1ccc(C(c2sc3nc(-c4ccco4)nn3c2O)N2CCC(O)CC2)cc1 (centres undefined)	.
O=C(NCc1ccccn1)[C@H]1CN(Cc2ccccc2)C[C@H]1C(=O)O	.
COc1ccc(-c2cc(C(=O)N3CCC3)c3ccccc3n2)cc1	.
Fc1ccccc1-c1nnc(SCc2cccc(F)c2F)n1C1CC1	.
Cc1cccc(N(C)S(=O)(=O)c2ccc(-c3coc(C)n3)cc2)c1	.
Cc1cc(C)cc(C(=O)NCC(=O)N2CCCC2c2ccccc2)c1 (centres undefined)	.
